The supplement of paper PMC6555819

How the values were obtained:
Experiment in all cases: PBM binding z-score (relative to random genomic background probes); higher = stronger binding; sequences stand for … in GC…GCGATTGACAGCGTAGAATGAAGG
[1] = system: PPARg:RXRa DBDmut IVT, anti-RXR (DBD mutation: RXRa K156A/R161A, NR concentration 270 nM, RXRa partner concentration 90 nM)
In short: (§1)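 Custom Agilent 4×180K protein-binding microarrays carried double-stranded probes, each with a 34-nt variable region. These regions held direct-repeat seeds, single-nucleotide variants, half-site ablations and random human genomic background sequences. Ligand-free nuclear receptor dimers were incubated on the arrays for 1 h, antibodies against each partner (one per run) detected binding, and scanned fluorescence was regression-normalized. Binding z-scores take the random background probes as reference.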

[2] = system: PPARg:RXRa IVT, anti-PPARg (NR concentration 270 nM, RXRa partner concentration 90 nM)
In short: as §1

[3] = system: PPARg DBDmut:RXRa IVT, anti-PPARg (DBD mutation: PPARg1 K132A/R137A, NR concentration 270 nM, RXRa partner concentration 90 nM)
In short: as §1

[4] = system: PPARg DBDmut IVT, anti-PPARg (DBD mutation: PPARg1 K132A/R137A, NR concentration 270 nM)
In short: as §1

[5] = system: PPARg homodimer (NR concentration 180 nM)
In short: as §1

[6] = system: PXR:RXRa (NR concentration 270 nM, RXRa partner concentration 90 nM)
In short: as §1

[7] = system: PXR homodimer (NR concentration 270 nM)
In short: as §1

[8] = system: RARa:RXR (NR concentration 270 nM, RXRa partner concentration 90 nM)
In short: as §1

[9] = system: RARa homodimer (NR concentration 270 nM)
In short: as §1

[10] = system: RARb:RXRa (NR concentration 270 nM, RXRa partner concentration 90 nM)
In short: as §1

Row | Sequence | PBM binding z-score [1] | PBM binding z-score [2] | PBM binding z-score [3] | PBM binding z-score [4] | PBM binding z-score [5] | PBM binding z-score [6] | PBM binding z-score [7] | PBM binding z-score [8] | PBM binding z-score [9] | PBM binding z-score [10]
1 | GCGACTGAGGCAAAGCAGGTTACCATAAGGTTGG | 0.099 | -0.228 | -1.27 | -1.26 | -0.646 | -0.22 | -0.398 | 0.0827 | -0.323 | -0.412
2 | TCTTGTAGATCACCAGGAGGTTAAGAAAGATCGA | 1.92 | 1.27 | 0.392 | 0.634 | -0.00402 | 0.915 | -0.00438 | 1.15 | -0.698 | 0.672
3 | ACAGACAGGTGATGAAGGTAACTAAGGCTATCAT | -0.224 | 0.73 | 0.827 | -0.211 | 0.053 | 0.0666 | 0.104 | 0.191 | 0.0422 | 0.371
4 | TCTTGTAGATCAACAGGAGGTTTAGAAAGATCGA | 1.64 | 0.449 | 0.726 | 0.199 | 0.11 | -0.0955 | -0.425 | 0.104 | -0.667 | -0.271
5 | GTACCAAGGTGAATAGGTCGTTGTTGAGTAGGCG | 1.9 | 2.74 | 0.246 | -0.308 | 1.31 | 0.708 | -0.604 | 1.5 | 0.154 | 1.91
6 | ATCTCTAGGTAAAAGTGCAGTGAATCCCGAGGAT | 2.08 | 2.5 | 0.765 | 0.971 | 0.819 | 0.0221 | 0.246 | -0.0111 | 0.256 | 0.518
7 | CGTGCAAGGTCAAGGTCAGTGAAAGAGACTCGAA | 3.53 | 4.59 | 1.6 | -0.363 | 4.25 | 4.99 | 1.2 | 5.11 | 2.15 | 5.53
8 | CCTACTGGGCCAAAAAGGTCATTAATGCCGATAA | 3.72 | 3.94 | 0.336 | 0.139 | 3.45 | 4.39 | 3.17 | 5.01 | 1.3 | 3.64
9 | ATCTCTAGGTAAGACTCAGTTCGGTGAAGAACGC | 2.26 | 1.24 | 0.576 | 0.0505 | 0.778 | 0.179 | 0.754 | 0.0942 | 0.985 | 0.104
10 | CGTCAAAGTTCAAGGTAACGCAACAGAAAGCAGC | 0.947 | 2.53 | 0.438 | 0.38 | 3.41 | 4.06 | 3.14 | 3.59 | 1.14 | 5.15
11 | ATATGTAGTTTAGCTGGGGTCATTCAGACTAGGC | 1.04 | 1.41 | 1.71 | 2.11 | 1.95 | 5.98 | 3.93 | 5.81 | 1.36 | 2.74
12 | TCATATACGTAAAAGGTGAAAGTCGGTGTGGTAA | 2.65 | 1.71 | 2.06 | 2.25 | 1.84 | 1.35 | 0.642 | 1.89 | 1.88 | 1.9
13 | TTAACAAGGTGAAGGTCGTTGATCCCTCTGTAGA | 2.79 | 3.4 | 0.419 | 0.266 | 0.4 | 1.35 | 0.014 | 1.82 | -0.625 | 2.03
14 | TCTGCTAGGTCAACGATGGTCAGGTAATCTGCTA | 4.42 | 4.19 | 0.0564 | -0.0875 | 0.216 | 1.61 | -0.526 | 2.34 | -0.895 | 3.93
15 | CCTTACGCGTCAAGGTTATAGCACGGGTGGTACG | 0.185 | -0.0236 | -0.542 | -0.798 | 0.726 | 0.65 | 0.0877 | 1.02 | 0.124 | 0.97
16 | CCTGCTGGGTCATGGTCAGCTAATCTACAGTATG | 2.64 | 2.73 | -0.296 | 0.15 | 0.949 | 1.24 | -0.638 | 2.02 | -0.488 | 3.35
17 | CGTCCAAGGTCAGTAGGTCAGTGAAAGCGACGTG | 5.03 | 6.09 | 0.33 | 0.924 | 4.32 | 3.23 | 0.64 | 4.46 | 1.39 | 5
18 | AGTCAAAGTTCATCTAGGTTACGTAAGATATGCT | 1.81 | 4.48 | 1.59 | 1.1 | 2.63 | 5.66 | 10.7 | 4.25 | 1.94 | 4.99
19 | CCAGACAGGCGAGAAGGTAACTCAGCCTCGATTA | -0.678 | -0.816 | -0.981 | -2.1 | -0.649 | -1.02 | -0.455 | -0.88 | -0.498 | -0.619
20 | ATATGTAGGGTAGCTGGGGTCATTCAGACTAGGC | 5.27 | 5.46 | 1.65 | 3.4 | 2.54 | 6.03 | 3.77 | 5.97 | 0.388 | 2.87
21 | CCTCAAAGTTCAAGGTAACGTAACAGAAAGCAGC | 0.797 | 0.928 | 0.66 | 0.159 | 3.58 | 4.18 | 2.53 | 3.49 | 2.16 | 5.26
22 | CCTACTGGGCCAAAAAGGTCCTTGATGCCGATAA | 3.01 | 2.44 | -0.992 | -1.33 | -0.196 | -0.29 | -0.721 | -0.161 | -0.376 | 0.177
23 | ATATGTTGGTTAGCTGGGGTCATTCAGACTAGGC | 0.909 | 1.74 | 0.767 | 1.26 | 2.8 | 5.64 | 3.66 | 5.26 | 1.53 | 2.72
